# Assay results: the supplement of paper PMC6555819
# System: LXRb homodimer (NR concentration 270 nM)
# Assay: PBM binding z-score (relative to random genomic background probes); higher = stronger binding; sequences stand for … in GC…GCGATTGACAGCGTAGAATGAAGG
# How it was run: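 Regression normalization was applied to scanned fluorescence from custom Agilent 4×180K protein-binding microarrays. Before scanning, arrays were incubated 1 h with ligand-free nuclear receptor dimers, and binding was detected with antibodies against each partner (one per run). Binding z-scores use the random background probes as reference.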
row,Sequence,PBM binding z-score
1,TCAATGAGGTTAAAGATCAGGGAACGTGGCGTCG,0.0519
2,TAGCTTAGGTCATTGGGCCAGTATAGTACGCATC,0.994
3,GGAACCAGGGCAAGTTGATAGCAGAGTTTGATGG,0.488
4,TTACCAAGATGAAGGTCGTTGATCCCTCTGTAGA,-0.663
5,TCTTGTAGATCAAGCAGGTTAAGAACGCCTGAGT,-0.492
6,TGAATGAGGTTAAAGATCAGGGCACGTGGCGTCG,0.456
7,ATCTCTAGGTAAGACTCCGTTCAGTGAAGAACGC,0.894
8,CCAGACAGGTAAAAGGTAACTCAGTCTGGTACGC,-0.535
9,TCATATAGGTAAAAGGTGAAATTCGGTGTGGTAA,0.332
10,GGAACGAGGACAAGTTGATAGCAGAGTTTGATGG,-0.685
11,TCGAGTAGGTTTGTCGGGGCATTCAGCCAACATA,-0.504
12,GATACAGGGTCAGCTAGAGGCCAGAGTGTGGAAA,-0.522
13,TAGCCAAGGTCATGGGCCAGTATACCACGCGAAC,0.229
14,GCTAGTTGGTGAGTAAAAGGTCACACACCGGTCG,-0.0196
15,CCTACTGGGCCATCAGATCATTGATATCAACGTT,-0.349
16,TAGCCTAGGTCATCCGGGCCAGTATAGTGTCGGC,0.281
17,CGTCCAAGGTCAAAGGACAGTGAAGAGATGACGG,1.13
18,TCACGGAGGACACGAAAGGTCAGAGCTCGACATC,-0.784
19,AATGCAGGGTCACTAGGCCAGAGTAGGTACGAAT,0.179
20,CGAACTAGGTCATTGGCAGGACAGTGAATAGTAA,-0.306

row,Sequence,PBM binding z-score
1,TCATATAGGTAATACAGGTGAAGGTCGGCATCTA,0.522
2,AGAATGAGGTTAAGATCAGTGAAACAGAATACAT,-0.196
3,TGAATGAGGTTATAAGATCAGGCAACGTTGCAAA,-0.11
4,CGAACGAGGGCATGAGTTGACAGCAAATGCCGAT,-1.11
5,CGAACTGGGTCATTGACAGGACAGTGAATAGTAA,-0.438
6,GCTGCTAGGCCAACTGATGGTCAGCTAAAGCTCG,-1.01
7,TCTAGTTGGTCACGGAGGTCACACACGACGGGTA,0.773
8,CGTCCAAGGTCAATGCTAGGACAGTGAAAGCATT,0.27
9,CAAACTAGGTCAGAACAGGACAGTGAAGGATGAT,0.235
10,ATCTCTAGGAAACAAGTTCAGTGAAAGAGAGGAC,0.528
11,AGTCAAAGTTCATCTAGGTAACTTAAGATATGCT,1.81
12,TCTAGTTGGTCACGGAGGTCACCCACGACGGGTA,0.635
13,CAAACTAGGTCACGAAAGGTCAATGTCGAATGAC,1.87
14,ATAGACAGGTGAGTGAAGGTAACTCAGCTGGACG,0.00945
15,CCCACTGGGCCAAGGTCATTGATCAGTCAAAGCA,-0.562
16,ATATGTAGGTTGTCGGGTCATTCAGTTTGCGCAT,0.953
17,ACTAGCAGGCCAAGTTTGGGTCACTTAAACAAAG,-0.362
18,GGAACGAGGGCAAGTTGATAGCAGAGTTTGATGG,-0.586
19,GCGACTGGAGCATCAGCAGGTTACCATAACTTAA,-1.27
20,AATACAGGGTCACAAGGCCAGAGTAGGTACGAAT,1.18
